The text below walks through data of PMC7862700, “An all-to-all approach to the identification of sequence-specific readers for epigenetic DNA modifications on cytosine”.

What all share (test): DAPPL (digital affinity profiling via proximity ligation, sequencing); 10 mM Tris-HCl pH 7.5, 50 mM NaCl, 1 mM DTT, 4% glycerol, room temperature, 30 min; GST-TFs on glutathione beads, 16-mer random dsDNA library, 0.1% formaldehyde crosslink after washing; high values mean tight binding
Conditions in all cases: protein: recombinant; tags: N-terminal GST; dsDNA, one strand shown

For one experiment, the target named is T1, ERF (Homo sapiens, UniProt P50548 1-548).
T1 sequence: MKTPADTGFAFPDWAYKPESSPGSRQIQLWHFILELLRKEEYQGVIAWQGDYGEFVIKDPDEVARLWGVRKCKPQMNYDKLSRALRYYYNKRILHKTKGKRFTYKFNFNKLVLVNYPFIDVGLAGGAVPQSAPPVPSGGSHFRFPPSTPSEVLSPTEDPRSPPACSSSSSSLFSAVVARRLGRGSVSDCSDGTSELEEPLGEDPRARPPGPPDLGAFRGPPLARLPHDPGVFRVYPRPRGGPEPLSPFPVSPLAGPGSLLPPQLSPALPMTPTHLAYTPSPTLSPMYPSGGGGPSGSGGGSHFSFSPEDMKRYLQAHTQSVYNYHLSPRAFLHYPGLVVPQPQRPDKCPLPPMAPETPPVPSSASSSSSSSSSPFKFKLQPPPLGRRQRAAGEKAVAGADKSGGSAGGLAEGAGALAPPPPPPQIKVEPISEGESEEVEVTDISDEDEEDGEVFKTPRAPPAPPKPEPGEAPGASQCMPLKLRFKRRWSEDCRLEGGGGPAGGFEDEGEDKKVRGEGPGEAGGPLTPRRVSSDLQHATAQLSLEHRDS
An outline of the steps: (§1)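 Beads coated with glutathione captured GST-fused human transcription factors that had been expressed in yeast, and the factors were then given DNA barcodes and pooled with a tag-only sample. The pools were incubated with 200 nmole of a random double-stranded 16-mer DNA library in Tris/NaCl/DTT/glycerol buffer for 30 min at room temperature, washed, crosslinked with 0.1% formaldehyde and proximity-ligated with BsaI/T4 ligase at 37 °C for 1 h. PCR amplification and Illumina NextSeq500 sequencing came last. Binding signal is each hexamer's read frequency for a factor divided by its frequency for the tag-only sample.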

The next experiment concerns the target T2, ETV3L (Homo sapiens, UniProt Q6ZN32 1-361).
T2 sequence: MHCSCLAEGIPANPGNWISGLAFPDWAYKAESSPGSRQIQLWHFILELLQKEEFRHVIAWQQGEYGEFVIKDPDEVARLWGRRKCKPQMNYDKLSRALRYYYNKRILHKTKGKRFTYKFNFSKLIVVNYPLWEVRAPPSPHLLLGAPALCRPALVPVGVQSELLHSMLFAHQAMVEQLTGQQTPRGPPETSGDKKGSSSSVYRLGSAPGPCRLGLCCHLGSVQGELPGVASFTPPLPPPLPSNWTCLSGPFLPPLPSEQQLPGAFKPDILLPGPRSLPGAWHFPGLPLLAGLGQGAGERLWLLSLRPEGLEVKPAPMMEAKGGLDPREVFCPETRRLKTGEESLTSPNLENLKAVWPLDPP
An outline of the steps: as §1

Another experiment addresses T3, ETS2 (Homo sapiens, UniProt P15036 1-469).
T3 sequence: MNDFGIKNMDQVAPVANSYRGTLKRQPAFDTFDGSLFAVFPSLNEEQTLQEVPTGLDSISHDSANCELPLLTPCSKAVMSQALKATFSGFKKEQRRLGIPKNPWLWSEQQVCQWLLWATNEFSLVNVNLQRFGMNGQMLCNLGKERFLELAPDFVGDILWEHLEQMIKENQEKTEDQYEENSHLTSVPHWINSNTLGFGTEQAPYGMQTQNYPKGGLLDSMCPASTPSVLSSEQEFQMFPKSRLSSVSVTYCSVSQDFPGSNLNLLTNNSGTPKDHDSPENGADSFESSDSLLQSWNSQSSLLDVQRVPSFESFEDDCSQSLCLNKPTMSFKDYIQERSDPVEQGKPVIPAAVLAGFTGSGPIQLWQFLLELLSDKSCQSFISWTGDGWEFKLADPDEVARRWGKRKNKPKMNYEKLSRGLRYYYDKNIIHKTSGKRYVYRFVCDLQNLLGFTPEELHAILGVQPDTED
An outline of the steps: as §1

A further experiment deals with T4, SPDEF (Homo sapiens, UniProt O95238 1-335).
T4 sequence: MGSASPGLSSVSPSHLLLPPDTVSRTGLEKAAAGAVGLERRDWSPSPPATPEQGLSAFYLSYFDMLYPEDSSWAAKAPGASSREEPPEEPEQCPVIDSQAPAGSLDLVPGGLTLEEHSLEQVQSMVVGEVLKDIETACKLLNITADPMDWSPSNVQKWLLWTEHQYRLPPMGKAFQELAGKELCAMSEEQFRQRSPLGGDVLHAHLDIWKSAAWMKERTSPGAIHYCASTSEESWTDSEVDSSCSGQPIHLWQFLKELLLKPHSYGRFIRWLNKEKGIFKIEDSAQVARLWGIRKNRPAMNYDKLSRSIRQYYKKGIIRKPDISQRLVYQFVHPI
In a few lines: as §1

Another experiment deals with T5, ETV7 (Homo sapiens, UniProt Q9Y603 1-341).
T5 sequence: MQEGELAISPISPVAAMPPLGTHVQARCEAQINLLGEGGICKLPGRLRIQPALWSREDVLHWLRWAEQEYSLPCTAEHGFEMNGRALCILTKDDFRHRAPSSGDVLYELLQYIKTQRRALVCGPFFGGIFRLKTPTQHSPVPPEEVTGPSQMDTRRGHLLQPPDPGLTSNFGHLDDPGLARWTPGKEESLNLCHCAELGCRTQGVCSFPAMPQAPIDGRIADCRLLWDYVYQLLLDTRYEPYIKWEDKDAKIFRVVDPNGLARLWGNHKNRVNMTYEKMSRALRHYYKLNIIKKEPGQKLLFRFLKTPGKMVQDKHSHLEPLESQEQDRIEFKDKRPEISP
An outline of the steps:
as §1

A further experiment has as its target T6, ELF5 (Homo sapiens, UniProt Q9UKW6-2 1-255).
T6 sequence: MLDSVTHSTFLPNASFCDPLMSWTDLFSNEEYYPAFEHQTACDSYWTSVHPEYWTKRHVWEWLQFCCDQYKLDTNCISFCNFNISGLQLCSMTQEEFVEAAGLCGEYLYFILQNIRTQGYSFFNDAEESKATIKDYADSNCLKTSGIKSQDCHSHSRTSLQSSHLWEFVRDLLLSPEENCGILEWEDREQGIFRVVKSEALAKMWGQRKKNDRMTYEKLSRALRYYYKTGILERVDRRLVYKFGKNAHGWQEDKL
An outline of the steps: as §1

The next experiment concerns the target T7, ETV3 (Homo sapiens, UniProt P41162-2 1-143).
T7 sequence: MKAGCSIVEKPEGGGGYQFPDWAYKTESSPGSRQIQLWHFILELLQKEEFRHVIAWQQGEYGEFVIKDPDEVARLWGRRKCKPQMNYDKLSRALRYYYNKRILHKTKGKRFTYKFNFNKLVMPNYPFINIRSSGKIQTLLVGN
In a few lines:
as §1

A further experiment has as its target ETV6 (Homo sapiens, UniProt P41212 1-452). In a few lines: as §1

Sequence of ETV6 (P41212 whole entry): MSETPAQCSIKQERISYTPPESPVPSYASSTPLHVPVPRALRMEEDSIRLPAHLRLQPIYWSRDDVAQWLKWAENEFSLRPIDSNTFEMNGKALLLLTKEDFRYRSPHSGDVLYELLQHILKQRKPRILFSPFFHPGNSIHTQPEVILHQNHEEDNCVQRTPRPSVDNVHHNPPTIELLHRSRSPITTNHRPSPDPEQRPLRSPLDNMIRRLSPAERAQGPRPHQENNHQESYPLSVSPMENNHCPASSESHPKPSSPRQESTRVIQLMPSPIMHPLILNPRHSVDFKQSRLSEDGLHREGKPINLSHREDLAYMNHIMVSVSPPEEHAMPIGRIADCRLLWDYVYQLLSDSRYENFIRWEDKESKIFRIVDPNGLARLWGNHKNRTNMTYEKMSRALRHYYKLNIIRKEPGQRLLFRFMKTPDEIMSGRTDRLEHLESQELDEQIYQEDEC

Turning to ATGGTC, the binding signal with ERF is 1.45 fold enrichment (6-mer frequency, TF over GST control); in the experiment with ETV3L it was 1.49 fold enrichment (6-mer frequency, TF over GST control); with ETS2, 1.49 fold enrichment (6-mer frequency, TF over GST control); in the experiment with SPDEF it was 1.35 fold enrichment (6-mer frequency, TF over GST control); with ETV7, 1.29 fold enrichment (6-mer frequency, TF over GST control); with ELF5 it was 1.46 fold enrichment (6-mer frequency, TF over GST control). Also, the binding signal with ETV3 is 1.55 fold enrichment (6-mer frequency, TF over GST control); in the experiment with ETV6, 1.52 fold enrichment (6-mer frequency, TF over GST control).
Turning to GTAATG, the binding signal in the experiment with ERF is 1.12 fold enrichment (6-mer frequency, TF over GST control); with ETV3L, 1.11 fold enrichment (6-mer frequency, TF over GST control); in the experiment with ETS2, 1.07 fold enrichment (6-mer frequency, TF over GST control); in the experiment with SPDEF, 1.15 fold enrichment (6-mer frequency, TF over GST control); with ETV7, 1.05 fold enrichment (6-mer frequency, TF over GST control); with ELF5, 1.1 fold enrichment (6-mer frequency, TF over GST control). Besides, in the experiment with ETV6, the binding signal is 1.03 fold enrichment (6-mer frequency, TF over GST control).
For GGTACT, the binding signal in the experiment with ERF was 1.38 fold enrichment (6-mer frequency, TF over GST control); in the experiment with ETV3L it was 1.3 fold enrichment (6-mer frequency, TF over GST control); in the experiment with ETS2, 1.31 fold enrichment (6-mer frequency, TF over GST control); in the experiment with SPDEF it was 1.31 fold enrichment (6-mer frequency, TF over GST control); with ETV7, 1.2 fold enrichment (6-mer frequency, TF over GST control); with ELF5, 1.28 fold enrichment (6-mer frequency, TF over GST control). The binding signal with ETV3 was 1.24 fold enrichment (6-mer frequency, TF over GST control); in the experiment with ETV6 it was 1.16 fold enrichment (6-mer frequency, TF over GST control).
In the case of TTTCTT, the binding signal was 1.22 fold enrichment (6-mer frequency, TF over GST control) with ERF; 1.34 fold enrichment (6-mer frequency, TF over GST control) with ETV3L; 1.32 fold enrichment (6-mer frequency, TF over GST control) with ETS2; 1.19 fold enrichment (6-mer frequency, TF over GST control) with SPDEF; 1.37 fold enrichment (6-mer frequency, TF over GST control) with ETV7; 1.31 fold enrichment (6-mer frequency, TF over GST control) with ELF5. For the same sequence, the binding signal is 1.34 fold enrichment (6-mer frequency, TF over GST control) with ETV3 and 1.23 fold enrichment (6-mer frequency, TF over GST control) with ETV6.
As to CGACCG, the binding signal is 1.17 fold enrichment (6-mer frequency, TF over GST control) with ERF; 1.28 fold enrichment (6-mer frequency, TF over GST control) in the experiment with ETV3L; 1.22 fold enrichment (6-mer frequency, TF over GST control) with ETS2; 1.22 fold enrichment (6-mer frequency, TF over GST control) with SPDEF; 1.13 fold enrichment (6-mer frequency, TF over GST control) with ETV7; 1.12 fold enrichment (6-mer frequency, TF over GST control) with ELF5. Also, the binding signal with ETV3 is 1.12 fold enrichment (6-mer frequency, TF over GST control); with ETV6, 1.18 fold enrichment (6-mer frequency, TF over GST control).
As for TGCAAA, the binding signal with ERF is 1.13 fold enrichment (6-mer frequency, TF over GST control); with ETV3L it was 1.15 fold enrichment (6-mer frequency, TF over GST control); with ETS2 it was 1.05 fold enrichment (6-mer frequency, TF over GST control); in the experiment with SPDEF it was 1.1 fold enrichment (6-mer frequency, TF over GST control); with ETV7, 1.09 fold enrichment (6-mer frequency, TF over GST control); with ELF5, 1.05 fold enrichment (6-mer frequency, TF over GST control). The binding signal is 1.06 fold enrichment (6-mer frequency, TF over GST control) in the experiment with ETV3 and 1.06 fold enrichment (6-mer frequency, TF over GST control) with ETV6.
Take ACACGA: the binding signal is 1.15 fold enrichment (6-mer frequency, TF over GST control) in the experiment with ERF; 1.04 fold enrichment (6-mer frequency, TF over GST control) with ETV3L; 1.08 fold enrichment (6-mer frequency, TF over GST control) in the experiment with ETS2; 1.03 fold enrichment (6-mer frequency, TF over GST control) with SPDEF; 1.11 fold enrichment (6-mer frequency, TF over GST control) in the experiment with ETV7; 1.03 fold enrichment (6-mer frequency, TF over GST control) in the experiment with ELF5. Moreover, the binding signal in the experiment with ETV6 is 1.06 fold enrichment (6-mer frequency, TF over GST control).
Consider GCAAAT, for which the binding signal is 1.11 fold enrichment (6-mer frequency, TF over GST control) in the experiment with ERF; 1.05 fold enrichment (6-mer frequency, TF over GST control) with ETV3L; 1.01 fold enrichment (6-mer frequency, TF over GST control) with ETS2; 1.11 fold enrichment (6-mer frequency, TF over GST control) in the experiment with SPDEF; 1.04 fold enrichment (6-mer frequency, TF over GST control) with ETV7; 1.01 fold enrichment (6-mer frequency, TF over GST control) with ELF5. Besides, the binding signal in the experiment with ETV6 is 1 fold enrichment (6-mer frequency, TF over GST control).
On to CCGTAT, for which the binding signal is 1.19 fold enrichment (6-mer frequency, TF over GST control) in the experiment with ERF; 1.17 fold enrichment (6-mer frequency, TF over GST control) with ETV3L; 1.18 fold enrichment (6-mer frequency, TF over GST control) with ETS2; 1.41 fold enrichment (6-mer frequency, TF over GST control) in the experiment with SPDEF; 1.09 fold enrichment (6-mer frequency, TF over GST control) in the experiment with ETV7; 1.31 fold enrichment (6-mer frequency, TF over GST control) in the experiment with ELF5. For the same sequence, the binding signal with ETV3 is 1.38 fold enrichment (6-mer frequency, TF over GST control); in the experiment with ETV6, 1.24 fold enrichment (6-mer frequency, TF over GST control).
